Reference: PubChem BioAssay AID493169 (National Center for Advancing Translational Sciences (NCATS), 2011)
Inconclusive results are not listed. Entries that show only a call come without a potency. The source made the active and inactive calls. The call rests on the fitted dose curve; in most records, active means well fitted inhibition curve with a large enough effect; inconclusive means small, poorly fitted or top-dose-only effect; inactive means flat fitted curve, though single readings scatter.

Assay: CHOP2 Reporter Counterscreen Assay for Inhibitors of Ubiquitin-specific Protease USP2a;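 further: activated enterokinase alone at 50 pM in a cell-free format rather than USP2a or CHOP2; nearly all actives have a fitted effect of over 55% in size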
Details: purified enterokinase, fluorogenic substrate, 485/531 nm; series mostly up to 38.3 µM
How it was run: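 Cell-free counterscreen with pre-activated enterokinase alone (50 pM final) in 20mM Tris-HCl pH 8.0, 2mM CaCl2, 2mM beta-mercaptoethanol, 0.05% CHAPS; compound preincubation 30 min RT, reporter substrate 25nM final, fluorescence read after 10 min (Ex 485/Em 531).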
Potency means the concentration at half of the fitted maximal effect.

SMILES	Potency
O=C(N/C(=C/c1cccnc1)C(=O)N1CCOCC1)c1ccco1	inactive
Cn1c(=O)c(C(=O)Nc2ncccc2O)c(O)c2ccccc21	10 µM (active)
Cc1ccc(NC(=O)c2onc(C)c2Cl)cc1	inactive
O=C(Nc1cnn(Cc2ccccc2)c1)c1nc2ncccn2n1	inactive
Cc1c(C(=O)Nc2ccc3c4c(cccc24)CC3)cccc1[N+](=O)[O-]	inactive
O=C(NCc1ccccc1)C1CCC1	inactive
Cc1cc(C)cc(OCC(=O)Nc2ccc(N3CCCC3)cc2)c1	10 µM (active)
COc1ccc(-c2[nH]ncc2/C=C(/C#N)C(=O)NC2CCCCC2)cc1	inactive
CCOC(=O)c1ccc(NC(=O)C2=C(C)Nc3nc(CCCO)nn3C2c2cccc(C)c2)cc1 (centres undefined)	inactive
CCCCC1CCC(C(=O)Nc2ccc(S(=O)(=O)Nc3nccs3)cc2)CC1 (centres undefined)	inactive
CCN(CC)S(=O)(=O)c1ccc(Cl)c(NC(=O)COC(=O)c2c(C)noc2C)c1	inactive
Nc1c(C(=O)Nc2ccc(Cl)cc2)oc2ccccc12	inactive
CSc1ncccc1C(=O)OCC(=O)N1CCOCC1	inactive
Cc1ccc(C(=O)COC(=O)CNC(=O)CN2C(=O)c3ccccc3C2=O)cc1	inactive
Cc1ccc(N2CCN(C(=O)CCc3nc4ccccc4[nH]3)CC2)c(C)c1	inactive
COc1ccc(NC(=O)CN(Cc2ccccc2)S(C)(=O)=O)cc1	inactive
Cc1ccc(OCC(=O)Nc2ccc(N3CCCC3)cc2)cc1C	10 µM (active)
FC(F)Sc1ccc(NC(=S)NC2CCCCC2)cc1	inactive
Cc1nc2cc3ccccc3cc2c(=O)[nH]1	inactive
